Experimental data from PubChem BioAssay (NCATS).
Records with an inconclusive call do not appear. Calls of active or inactive are those of the source. Calls come from the whole dose curve; as a rule, active = well fitted curve in the direction sought with a large enough effect; inconclusive = small, poorly fitted or top-dose-only effect, or another doubt; inactive = no such curve, though single readings can be large; an effect the other way counts as inactive or inconclusive.

How the values were obtained:
NIH3T3 = assay: qHTS assay to identify novel small-molecules to repurpose for Merkel cell carcinoma treatment (AID 1296009); details: MCC and control cell lines, CellTiter-Glo viability, 72 h; at 44.8 µM (top of the series) unless noted; note: nearly all actives have a fitted effect of over 60% in size; note: potency is the fitted concentration of half-maximal effect
Summary of the method: (§1)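 CellTiter-Glo luminescence after 72 hr compound exposure at 37 degree celsius gave cell viability. Libraries NPC and MIPE were run as 8- and 11-point dose responses; RLUs normalized to DMSO (negative) and no-cell (cytotoxicity) controls.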

WaGa = assay: as above; details: MCC and control cell lines, CellTiter-Glo viability, 72 h; series mostly up to 46 µM
Summary of the method: as §1

C33A = assay: Primary qHTS to identify gynecologic anti-cancer compounds using libraries of approved drugs and bioactive compounds (AID 1345084); details: Gynecologic cancer cell panel viability, ATPlite luminescence, 48 h; series mostly up to 57.5 µM; note: nearly all actives have a fitted effect of over 55% in size
Summary of the method: (§2)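 Luminescence from the ATPlite ATP-monitoring reagent indicates viable cell number; lower signal means cytotoxicity. Cells received compound 16 h after seeding and were exposed for 48 h across five concentrations.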

CAOV3 = assay: as above; details: Gynecologic cancer cell panel viability, ATPlite luminescence, 48 h; series mostly up to 57.5 µM
Summary of the method: as §2

CASKI = assay: as above; details: Gynecologic cancer cell panel viability, ATPlite luminescence, 48 h; series mostly up to 57.5 µM
Summary of the method: as §2

Es-2 = assay: as above; details: Gynecologic cancer cell panel viability, ATPlite luminescence, 48 h; series mostly up to 57.5 µM
Summary of the method: as §2

HeLa = assay: as above; details: Gynecologic cancer cell panel viability, ATPlite luminescence, 48 h; series mostly up to 57.5 µM
Summary of the method: as §2

Hek293T = assay: as above; details: Gynecologic cancer cell panel viability, ATPlite luminescence, 48 h, control line for the selectivity index; series mostly up to 57.5 µM
Summary of the method: as §2

JEG-3 = assay: as above; details: Gynecologic cancer cell panel viability, ATPlite luminescence, 48 h; series mostly up to 57.5 µM
Summary of the method: as §2

OV90 = assay: as above; details: Gynecologic cancer cell panel viability, ATPlite luminescence, 48 h; series mostly up to 57.5 µM
Summary of the method: as §2

PA-1 = assay: as above; details: Gynecologic cancer cell panel viability, ATPlite luminescence, 48 h; series mostly up to 57.5 µM
Summary of the method: as §2

SKOV3 = assay: as above; details: Gynecologic cancer cell panel viability, ATPlite luminescence, 48 h; series mostly up to 57.5 µM
Summary of the method: as §2

Tov-21-G = assay: as above; details: Gynecologic cancer cell panel viability, ATPlite luminescence, 48 h; series mostly up to 57.5 µM
Summary of the method: as §2

Tov112D = assay: as above; details: Gynecologic cancer cell panel viability, ATPlite luminescence, 48 h; series mostly up to 57.5 µM
Summary of the method: as §2

UISO = assay: qHTS assay to identify novel small-molecules to repurpose for Merkel cell carcinoma treatment (AID 1296009); details: MCC and control cell lines, CellTiter-Glo viability, 72 h; series mostly up to 46 µM; note: nearly all actives have a fitted effect of over 60% in size; note: potency is the fitted concentration of half-maximal effect
Summary of the method: as §1

[1] = Drug repurposing screens with cells derived from glioblastoma tumor samples (AID 1345199); details: GBM patient neurospheres viability, ATP luminescence, 48 h; note: nearly all actives have a fitted effect of over 40% in size; note: potency is the fitted concentration of half-maximal effect
Summary of the method: (§3)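 Primary testing used CD133+ neurospheres from four GBM patients, seven concentrations, 48 h exposure and ATP-based viability; confirmation added three slower-growing patient lines.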

astro = assay: as above; details: viability, ATP luminescence, 48 h; series mostly up to 45.9 µM
Summary of the method: as §3
% is set by controls: 0 for no effect and ±100 for the full control effect.

Cc1cc(O)c(C)c(C)c1O
inactive: outcome (NIH3T3) | Potency (WaGa) | Potency (C33A) | Potency (CAOV3) | Potency (CASKI) | Potency (Es-2) | Potency (HeLa) | Potency (Hek293T) | Potency (JEG-3) | Potency (OV90) | Potency (PA-1) | Potency (SKOV3) | Potency (Tov-21-G) | Potency (Tov112D)

CCC(CN)=C(c1ccccc1)c1ccccc1
inactive: outcome (NIH3T3) | Potency (UISO) | Potency (WaGa) | Potency (C33A) | Potency (CAOV3) | Potency (CASKI) | Potency (Es-2) | Potency (HeLa) | Potency (Hek293T) | Potency (JEG-3) | Potency (PA-1) | Potency (SKOV3) | Potency (Tov-21-G) | Potency (Tov112D)

CCCCOC(=O)CCCCCCCCC(=O)OCCCC
inactive: outcome (NIH3T3) | Potency (UISO) | Potency (WaGa) | Potency (C33A) | Potency (CASKI) | Potency (Es-2) | Potency (HeLa) | Potency (Hek293T) | Potency (JEG-3) | Potency (OV90) | Potency (PA-1) | Potency (SKOV3) | Potency (Tov-21-G) | Potency (Tov112D)

Nc1ccc(C(=O)N2CC3CC(CN(Cc4ccccc4)C3)C2)cc1
inactive: outcome (NIH3T3) | Potency (UISO) | Potency (WaGa) | Potency (C33A) | Potency (CAOV3) | Potency (CASKI) | Potency (Es-2) | Potency (HeLa) | Potency (Hek293T) | Potency (JEG-3) | Potency (PA-1) | Potency (SKOV3) | Potency (Tov-21-G) | Potency (Tov112D)

Nc1cc(C(F)(F)F)ccc1S
inactive: outcome (NIH3T3) | Potency (C33A) | Potency (CAOV3) | Potency (CASKI) | Potency (Es-2) | Potency (HeLa) | Potency (Hek293T) | Potency (JEG-3) | Potency (OV90) | Potency (PA-1) | Potency (SKOV3) | Potency (Tov-21-G) | Potency (Tov112D)
active: Potency (UISO) 13.3 µM

O=C(Nc1ccc(S(=O)(=O)N2CCOCC2)cc1)c1cc(Cl)ccc1NS(=O)(=O)c1ccc(Cl)s1
active: Potency ([1]; tumour line A) 6.31 µM | Potency ([1]; tumour line C) 25.9 µM | Potency ([1]; tumour line D) 15.8 µM | Potency (astro) 31.6 µM
inactive: outcome (NIH3T3) | Potency (UISO) | Potency (WaGa) | Potency (CAOV3) | Potency (CASKI) | Potency (Es-2) | Potency (HeLa) | Potency (Hek293T) | Potency (JEG-3) | Potency (OV90) | Potency (SKOV3) | Potency (Tov-21-G) | Potency (Tov112D) | activity, negative = cell killing ([1]; at 45.9 µM (top of the series), tumour line B) -15.3%

Cc1cccc(C)c1NC(=O)c1ccc(N)cc1
inactive: outcome (NIH3T3) | Potency (UISO) | Potency (WaGa) | Potency (C33A) | Potency (CASKI) | Potency (Es-2) | Potency (HeLa) | Potency (Hek293T) | Potency (JEG-3) | Potency (OV90) | Potency (PA-1) | Potency (SKOV3) | Potency (Tov-21-G) | Potency (Tov112D)

Brc1ccc([C@H]2CN3CCSC3=N2)cc1
inactive: outcome (NIH3T3) | Potency (C33A) | Potency (CAOV3) | Potency (CASKI) | Potency (Es-2) | Potency (HeLa) | Potency (Hek293T) | Potency (JEG-3) | Potency (OV90) | Potency (PA-1) | Potency (SKOV3) | Potency (Tov-21-G) | Potency (Tov112D)

C[C@H]1C[C@H]2[C@@H]3CCC4=CC(=O)C=C[C@]4(C)[C@H]3C(=O)C[C@]2(C)[C@@]1(O)C(=O)CO
inactive: outcome (NIH3T3) | Potency (UISO) | Potency (WaGa) | Potency (C33A) | Potency (CASKI) | Potency (Es-2) | Potency (HeLa) | Potency (Hek293T) | Potency (JEG-3) | Potency (PA-1) | Potency (SKOV3) | Potency (Tov-21-G) | Potency (Tov112D)

CCC1(c2cnc[nH]2)Cc2ccccc2C1
inactive: outcome (NIH3T3) | Potency (UISO) | Potency (WaGa) | Potency (C33A) | Potency (CASKI) | Potency (Es-2) | Potency (HeLa) | Potency (Hek293T) | Potency (JEG-3) | Potency (OV90) | Potency (PA-1) | Potency (SKOV3) | Potency (Tov-21-G) | Potency (Tov112D)

Cc1ccc(C(=O)Oc2ccc(C(O)CNC(C)(C)C)cc2OC(=O)c2ccc(C)cc2)cc1 (stereo not drawn)
inactive: outcome (NIH3T3) | Potency (UISO) | Potency (C33A) | Potency (CASKI) | Potency (Es-2) | Potency (HeLa) | Potency (Hek293T) | Potency (JEG-3) | Potency (PA-1) | Potency (Tov-21-G) | Potency (Tov112D)

Nc1ncnc2c1ncn2Cc1c(F)cccc1Cl
inactive: outcome (NIH3T3) | Potency (UISO) | Potency (WaGa) | Potency (C33A) | Potency (CASKI) | Potency (Es-2) | Potency (HeLa) | Potency (Hek293T) | Potency (JEG-3) | Potency (OV90) | Potency (PA-1) | Potency (SKOV3) | Potency (Tov-21-G) | Potency (Tov112D)

CC(=O)OC[C@H]1O[C@@H](OC(C)=O)[C@H](OC(C)=O)[C@@H]1OC(C)=O
inactive: outcome (NIH3T3) | Potency (UISO) | Potency (WaGa) | Potency (C33A) | Potency (CASKI) | Potency (Es-2) | Potency (HeLa) | Potency (Hek293T) | Potency (JEG-3) | Potency (OV90) | Potency (PA-1) | Potency (SKOV3) | Potency (Tov-21-G) | Potency (Tov112D)

O=C(O)CCCC[P+](c1ccccc1)(c1ccccc1)c1ccccc1
inactive: Potency (UISO) | Potency (WaGa) | Potency (C33A) | Potency (CAOV3) | Potency (CASKI) | Potency (Es-2) | Potency (HeLa) | Potency (Hek293T) | Potency (JEG-3) | Potency (OV90) | Potency (PA-1) | Potency (SKOV3) | Potency (Tov-21-G) | Potency (Tov112D)

Cc1onc(-c2ccccc2)c1C(=O)Cl
inactive: Potency (UISO) | Potency (WaGa) | Potency (C33A) | Potency (CAOV3) | Potency (CASKI) | Potency (Es-2) | Potency (HeLa) | Potency (Hek293T) | Potency (JEG-3) | Potency (OV90) | Potency (PA-1) | Potency (SKOV3) | Potency (Tov-21-G) | Potency (Tov112D)

CC(=O)N(c1onc(C)c1C)S(=O)(=O)c1ccc(N)cc1
inactive: Potency (UISO) | Potency (WaGa) | Potency (C33A) | Potency (CAOV3) | Potency (CASKI) | Potency (Es-2) | Potency (HeLa) | Potency (Hek293T) | Potency (JEG-3) | Potency (OV90) | Potency (PA-1) | Potency (SKOV3) | Potency (Tov-21-G) | Potency (Tov112D)
